# VLA-4 allo ag: allosterically activates the human VLA-4 integrin. P13612. Jurkat cells, LDV-FITC binding, flow cytometry. activation, % at 10 µM (by protocol). 24,000 tested, under 10 active. AID 528;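 active means fluorescent ligand binding to cells raised by more than 40% of the manganese-induced maximum; inconclusive means compound's own fluorescence above 85% of the ligand control signal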;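 further: 0% = ligand binding without compound and 100% = manganese-stimulated maximal binding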
# Jurkat autofluor: autofluorescence counter-screen for VLA-4 integrin assays; fluorescence ratio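 (tested at 10 µM compound in the well)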; Jurkat cells, compound autofluorescence, flow cytometry; active compounds read high; 1 = vehicle-only cell background; AID 576; 0.61% of 24,000 active;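 active means fluorescence ratio above 2.44, which is 1 plus 3 SD of all ratios; inconclusive means signal too bright to measure linearly, ratio around 10 or more; inactive means fluorescence ratio below 2.44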;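 further: green fluorescence of cells measured with 488 nm excitation and 530 nm emission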
# Proteasome disasm: blocks ATP-dependent breakdown of the yeast 26S proteasome. anti-FLAG beads, GFP-proteasome disassembly, flow cytometry. inhibition of disassembly, % (no concentration beside the values). 0.2% of 24,000 active. AID 751;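 active means inhibition of disassembly above about 33%, limit read from the data; inconclusive means likely self-fluorescent, control bead median signal at least 40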;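 further: plate controls were ATP control with full disassembly for no effect and ATP-gamma-S intact proteasomes for full effect; higher percent means more bead fluorescence retained so stronger block of disassembly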
# VLA-4 antagonist: inhibitors of LDV-FITC ligand binding to Mn2+-activated human VLA-4 integrin. P13612. Jurkat cells, LDV-FITC binding with Mn2+, flow cytometry; 100% = Mn2+-driven binding gain fully reversed. inhibition, % at 10 µM (by protocol). 0.2% of 24,000 active. AID 529;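 active means inhibition above 50%; inconclusive means compound itself fluorescent, judged against control cell fluorescence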;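 further: 0% = Mn2+ stimulated cells lacking compound and 100% = ligand binding without Mn2+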
# * hit, by the source's call; ? = inconclusive. A selection: hits, their analogues and other compounds. The true share with any hit is near 1.1%.
SMILES,VLA-4 allo ag,Jurkat autofluor,Proteasome disasm,VLA-4 antagonist
CC(C)[C@@]1(NC(=O)[C@@H]2C=C3c4cccc5[nH]cc(c45)C[C@H]3N(C)C2)O[C@@]2(O)[C@@H]3CCCN3C(=O)[C@H](Cc3ccccc3)N2C1=O,?,3.51*,18.1,?
Clc1ccc(COC(Cn2ccnc2)c2ccc(Cl)cc2Cl)c(Cl)c1 (stereo not drawn),-18.0,1.09,0.1,5.5
